Compound activity deposited in PubChem BioAssay by National Center for Advancing Translational Sciences (NCATS).
Only some compounds are listed: those with a hit (about 2.9% of all), similar ones and a draw of the others.
DRD3 antagonist: D3 dopamine receptor (human) antagonism | P35462 | D3R cells, DiscoveRx beta-arrestin luminescence, antagonist mode; stronger effect = lower value | max response, negative = inhibition, % | actives 2.5% (n = 360,000); in the data active = max response below about -50%; inconclusive = no clear call, values can overlap the other calls; also: % is scaled to controls: 0 for no effect and ±100 for the full control effect
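Cells expressing the human receptor were seeded at 1500 cells/well, incubated overnight at 37 degrees C in 5% CO2, then exposed to library compounds with dopamine controls for 90 minutes at 37 degrees C before luminescent detection.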
Mm-Cpn inhibitor: M. maripaludis TRiC chaperonin inhibition; purified Mm-Cpn ATPase, ADP Transcreener TR-FRET; actives 0.031% (n = 330,000); Potency, µM (series often up to 76.9 µM), for the others: at the highest dose activity, negative = inhibition, most hits filed as inhibitors; AID 504842; active = well fitted inhibition curve with a large enough effect; inconclusive = small, poorly fitted or top-dose-only effect; also: potency is read from the fitted curve at half-maximal effect; % is scaled to controls: 0 for no effect and ±100 for the full control effect; nearly all actives have a fitted effect of over 80% in size
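ATP (10 uM final) was added to archaeal chaperonin (25 nM final) after 10 min exposure to test compound at 37°C; after 30 min further incubation, ADP was detected by competitive TR-FRET.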
Rango release inh: prevents RanGTP from dissociating the Rango-importin beta complex; O95149+P62826; Biochemical FRET Rango-importin beta, RanGTP-induced dissociation; Potency, µM (series often up to 46.1 µM), for inactives: at the highest dose activity change, negative = inhibition; actives 0.071% (n = 340,000); AID 540253; also: potency is read from the fitted curve at half-maximal effect; % of control where 0% means no effect; nearly all actives have a fitted effect of over 45% in size
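Rango FRET biosensor (snurportin-1 IBB flanked by N-terminal EYFP and C-terminal CFP10) at 0.1 uM, with 0.25 uM importin beta in PBS, 1mM DTT, 0.02% Tween-20, 0.1% BSA. 0.6 uM Ran, 2mM GTP and 0.2 uM RCC1 were then added for 45 min at room temperature. Inhibition read as loss of FRET rise.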
D3 ag: activates the human D3 dopamine receptor. P35462. max activation, %. actives 0.58% (n = 410,000). D3R DiscoveRx beta-arrestin cells, luminescence, 90 min; in the data active = max activation above about 30%; also: 0% is about no effect
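Agonist mode: compounds and dopamine controls were applied to plated cells for 90 min at 37 degrees C after an overnight attachment at 1500 cells/well. Luminescent read-out followed 30 - 60 minutes at room temperature with DiscoveRx detection reagent.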
Rango complex inh: inhibitors of Rango-importin beta complex formation; AID 540263; Potency, µM (series often up to 92.2 µM), for the others: top-dose inhibition of complex formation; actives 0.031% (n = 340,000); Rango CFP/YFP FRET sensor + importin beta, 45 min; Q14974;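 also: potency is read from the fitted curve at half-maximal effect; 0% = DMSO wells and 100% = buffer wells lacking importin beta; nearly all actives have a fitted effect of over 15% in size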
Target sequence (Q14974 whole entry, looked up): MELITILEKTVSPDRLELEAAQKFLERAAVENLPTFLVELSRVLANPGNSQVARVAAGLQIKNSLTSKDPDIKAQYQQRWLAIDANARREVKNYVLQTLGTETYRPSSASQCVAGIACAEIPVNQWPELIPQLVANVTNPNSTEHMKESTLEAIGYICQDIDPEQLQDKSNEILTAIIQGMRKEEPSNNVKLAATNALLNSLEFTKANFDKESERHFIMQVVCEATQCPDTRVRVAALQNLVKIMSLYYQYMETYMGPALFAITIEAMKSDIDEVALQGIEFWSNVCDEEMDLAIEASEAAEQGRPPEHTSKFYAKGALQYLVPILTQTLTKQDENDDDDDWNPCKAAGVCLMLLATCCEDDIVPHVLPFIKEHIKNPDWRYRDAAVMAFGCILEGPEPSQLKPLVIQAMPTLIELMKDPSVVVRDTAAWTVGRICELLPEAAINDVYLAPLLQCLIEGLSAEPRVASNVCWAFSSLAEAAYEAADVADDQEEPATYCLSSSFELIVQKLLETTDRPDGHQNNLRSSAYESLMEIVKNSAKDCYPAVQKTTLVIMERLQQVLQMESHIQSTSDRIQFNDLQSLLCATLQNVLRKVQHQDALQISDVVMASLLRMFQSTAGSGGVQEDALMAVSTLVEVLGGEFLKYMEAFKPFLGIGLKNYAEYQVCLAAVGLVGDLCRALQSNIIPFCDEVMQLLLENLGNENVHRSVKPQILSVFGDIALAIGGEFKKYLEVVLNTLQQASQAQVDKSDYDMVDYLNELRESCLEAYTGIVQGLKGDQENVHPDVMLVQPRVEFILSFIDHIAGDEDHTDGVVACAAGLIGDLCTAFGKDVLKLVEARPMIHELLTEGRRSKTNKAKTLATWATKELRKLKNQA
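FRET biosensor (snurportin 1 IBB flanked by EYFP and cerulean), 50 nM, with compound 5 min, then 0.125 microM importin beta in PBS, 1 mM DTT, 0.02% Tween-20, 0.1% BSA. CFP/YFP ratio read after 45 min at room temperature; pre-read flags interference.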
TSG101-PTAP inh: blocks PTAP/TSG101 interaction to inhibit HIV-1 budding | 340,000 tested, under 10 active | Potency, µM (highest dose often 115 µM), inactives show top-dose activity change, negative = inhibition, hits mostly inhibitors | Q99816 | Fluorescence polarization, FITC-PTAP peptide / Tsg101 binding; active = well fitted inhibition curve with a large enough effect in the main read-out, with a control signal flat, not every such curve was filed as active; inconclusive = small, poorly fitted or top-dose-only effect, or effect the other way, or a change in a side signal; inactive = no such curve, though single readings can be large or run the other way; also: potency is read from the fitted curve at half-maximal effect; % of control where 0% means no effect
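Fluorescence anisotropy tracks displacement of a FITC-tagged PTAP peptide (50 nM) from the Tsg101 binding domain (10 uM), following a 20 min room-temperature incubation at pH 7.5.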
* hit, by the source's call; ? = inconclusive; / = no result shown. Unless noted, calls follow the shape of the full dose curve.

SMILES	DRD3 antagonist	Mm-Cpn inhibitor	Rango release inh	D3 ag	Rango complex inh	TSG101-PTAP inh
O=C(NC(c1ccccc1)c1ccc2ccccc2n1)C1CCN(Cc2cccc(C(F)(F)F)c2)CC1 (stereo unspecified)	-63*	/	/	-21	/	/
CCOc1ccc(/C=C/c2nc3ccccc3n2S(=O)(=O)c2cccc(Cl)c2)cc1	/	/	/	6	/	/
COc1ccccc1NC(=O)c1ccc2c(c1)N(CC(=O)NC(C)(C)C)C(=O)C(C)(C)O2	-15	0%	-1%	-6	-2%	1%
CCN1CCCC1CNC(=O)c1cc(OC)c(OC)c(OC)c1 (stereo unspecified)	-61*	-1%	3%	-1	-3%	-5%
CCOC(=O)C1CCN(C(c2ccccc2OC)c2c(O)cc(C)n(CCOC)c2=O)CC1 (stereo unspecified)	/	/	/	4	/	/
Cc1cc(Nc2ccccc2)nc2cc(O)ccc12	-11	-1%	7.3µM*	-4	?	0%
Cc1ccc(-c2csc3n[nH]c(=S)n23)cc1	-100*	-2%	-3%	-2	2%	-8%
COc1ccccc1Nc1ccc(C(=O)O)cc1[N+](=O)[O-]	-59*	-4%	0%	-17	-3%	-9%
COc1ccc(-c2nc(CN3CCN(C(=O)c4ccco4)CC3)c(C)o2)c(F)c1	20	0%	-1%	35*	4%	-3%
COc1cccc(NC(=O)Cn2nc(N3CCN(c4ccccc4)CC3)ccc2=O)c1	/	/	/	-15	/	/
C=CCc1ccc(OCCCCN2CC(C)CC(C)C2)c(OC)c1 (stereo unspecified)	-105*	2%	-6%	-23	-2%	1%
COc1ccc(NC(=O)c2oc3ccccc3c2NC(=O)c2ccco2)c(OC)c1	29	-3%	-9%	49*	?	-2%
CC(CNCCCn1ccc(NC(=O)OCc2ccccc2)nc1=O)c1ccccc1 (stereo unspecified)	-51*	/	-10%	-69	-2%	-6%
CCN1CCN(Cc2ccccc2NC(=O)Nc2ccc(C)cc2)CC1	-30	0%	-7%	-17	-1%	-6%
COc1cccc(OC)c1OCCCCCCN1CCN(C)CC1	4	-2%	11%	1	?	-2%
CC[C@@]1(C(=O)OC)N[C@H](CN(C)S(=O)(=O)c2ccccc2)[C@@H]2C(=O)N(C)C(=O)[C@@H]21	12	0%	9%	34*	-1%	0%
Cc1ccc(S(=O)(=O)N(C)C)cc1NC(=O)COC(=O)C1CC(=O)N(c2ccc3c(c2)OCCO3)C1 (stereo unspecified)	-10	2%	11%	-22	-2%	1%
CC(C)C(=O)Nc1cccc(N2CCN(CCCN3C(=O)C4CCCCN4C3=O)CC2)c1 (stereo unspecified)	-1	/	0%	-6	1%	-2%
COc1ccc(CNS(=O)(=O)c2ccc(C3CNC(=O)C3)cc2)cc1 (stereo unspecified)	-142*	-1%	4%	3	5%	-5%
CCOc1ccc(NC(=O)Cn2c(=O)n(Cc3ccc4c(c3)OCO4)c(=O)c3ccc(C(=O)NC4CCCCC4)cc32)cc1	/	/	/	5	/	/
CCN(CC)CCNc1ccnc2cc(Cl)ccc12	-80*	2%	0%	-30	0%	-8%
CSc1ccc(/C=N/NC(=O)CN2CCN(Cc3ccc(Cl)cc3)CC2)cc1	?	0%	-2%	-10	2%	?
Cc1ccccc1OCCOCCN1CCCCCC1	?	1%	-4%	-12	4%	-1%
CCc1nc2c(OCC(=O)C(C)(C)C)cccn2c1N(C=O)CC(=O)N(C)C	-98*	/	/	-24	/	/
CCCCCC[C@@H](CCC)C(=O)O	/	/	/	2	/	/
SMILES	DRD3 antagonist	Mm-Cpn inhibitor	Rango release inh	D3 ag	Rango complex inh	TSG101-PTAP inh
CC1(C)CC(=O)c2c(O)cc(OCC(=O)Nc3ccc(CCO)cc3)cc2O1	17	-2%	8%	34*	-1%	-1%
CC(C)(C)SCCNC(=O)c1ccc(CN2CCc3ccccc3C2)cc1	-74*	0%	6%	-39	0%	1%
CC(C)(CNC(=O)c1cc2c(s1)CCCC2)N1CCOCC1	?	1%	2%	-32	3%	0%
COc1ccccc1Cn1c(C)c(C(=O)NCc2cccc(C)c2)sc1=O	-57*	/	/	-4	/	/
COc1ccc2nc(N(CCN(C)C)C(=O)c3ccc4ccccc4c3)sc2c1	-63*	0%	13%	-2	2%	-2%
COc1ccc2c(c1)c1c(c(=O)n(-c3cccc(Cl)c3)c(=O)n1C)n2C	/	/	/	-7	/	/
CCCCCCCCCOC(=O)C(CC(=O)O)N1CCOCC1 (stereo unspecified)	-52*	1%	1%	8	3%	0%
Cc1ccc(OCCN2CCN(C(=O)CCC(=O)Nc3nnc(CC(C)C)s3)CC2)cc1	10	-3%	-6%	72*	-4%	-3%
